Measured values from PubChem BioAssay AID1044 (The Scripps Research Institute Molecular Screening Center, 2008).
Hit rate of the full screen: of about 16,000 compounds, about 240 (1.5%) were called active. Rule as the data show it: active = activation above about 80%; inactive = the rest. The entries come from a sample that favours actives as a whole.

target: Sphingosine 1-phosphate receptor 1 (Homo sapiens) (UniProt P21453); test: activates the human S1P1 receptor (AID 1044); settings: S1P1 agonist cell-based reporter assay; at 4.5 µM; stronger effect = higher value
Sequence (P21453 whole entry, looked up): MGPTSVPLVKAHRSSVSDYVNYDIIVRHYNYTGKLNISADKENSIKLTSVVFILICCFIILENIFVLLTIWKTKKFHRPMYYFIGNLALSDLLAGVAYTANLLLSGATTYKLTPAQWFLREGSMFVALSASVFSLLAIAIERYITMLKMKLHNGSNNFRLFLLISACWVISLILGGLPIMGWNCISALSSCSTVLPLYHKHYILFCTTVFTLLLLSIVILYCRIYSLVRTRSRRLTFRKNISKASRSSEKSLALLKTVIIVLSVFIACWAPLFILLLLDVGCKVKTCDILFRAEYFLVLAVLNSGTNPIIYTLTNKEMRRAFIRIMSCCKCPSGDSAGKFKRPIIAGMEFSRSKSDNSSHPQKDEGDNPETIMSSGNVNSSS

activation, inactive:
N#Cc1cncc(Br)c1 -9.98%
CC1(NC(=O)OCc2ccccc2)CC1NC(=O)OCc1ccccc1 (stereo not drawn) 11.9%
COC(=O)c1cc(S(=O)(=O)NCc2csc(-c3cccs3)n2)oc1C 4.78%
CC(C)c1ccc(NNS(=O)(=O)c2ccc(Cl)c(Cl)c2)cc1 -3.29%
CN(C)c1ccc(C=Nc2ccc(S(N)(=O)=O)cc2)cc1 -3.85%
NNC(=O)c1cc2ccccc2s1 8.06%
CCc1cccc(C)c1N(C(C)=O)C1=NCCC(=O)S1 -5.03%
Cc1nc(-c2cccnc2)nc(N2CCCN(Cc3ccc(F)cc3)CC2)c1Cl -19.4%
NNC(=O)CSc1nnc(-c2ccccc2)n1-c1ccccc1 2.03%
CCOC(=O)N/N=C(\C)c1cccc(NC(C)=O)c1 3.43%
CCOC(=O)C/C(N)=C(\C#N)C(=O)OCC -0.14%
O=[N+]([O-])c1cc(C(F)(F)F)ccc1OCCO 8.3%
COC(=O)c1ccccc1NC(=S)NNC(=O)c1ccc([N+](=O)[O-])cc1 -4.53%
Cc1oc(-c2ccc(Cl)cc2)cc1C(=O)N1CCN(Cc2ccccc2)CC1 -6.1%
CCCCc1c(COC)nc(-c2ccc(Cl)cc2)[nH]c1=O -10.5%
COC(=O)c1ccsc1NC(C)=O -7.53%
OC(CNCCNc1nccc(C(F)(F)F)n1)COc1ccc(Cl)c(Cl)c1 (stereo not drawn) 15.7%
CC1(C)CC(=O)C(N=Nc2c(F)cccc2F)=C(O)C1 7.55%
Cc1noc(C)c1C(=O)N1CCOCC1 -1.85%
Cc1ccc([N+](=O)[O-])c(C(=O)NCC(=O)O)c1 -20%
COC(=O)c1cc(OC)c(OC)cc1NC(=O)c1ccccc1C(=O)O 14.4%
N#Cc1sccc1Br -1.57%
O=c1oc2c3ccccc3c3oc(=O)sc3c2s1 11%
N/C(=N\O)c1ccc2nonc2c1 23.9%
COc1cc(NC(=O)COc2cc(Cl)c(Cl)cc2Cl)cc(OC)c1OC 22.5%
Cc1onc(-c2ccccc2)c1CNS(=O)(=O)c1ccc2c(c1)OCCN2C -10.4%
Cn1cc(Br)c(-c2ccc(NC(=O)Nc3ccc(Cl)cc3)cc2)n1 48.5%
CCOC(=O)O/N=C(\N)c1ccc(Cl)cc1 3.02%
OC(CN1CCN(c2ccc(C(F)(F)F)cn2)CC1)c1ccc2c(c1)OCCO2 (stereo not drawn) 4.19%
COC(=O)c1c(C(=O)OC)c2n(c1C)CCS2 10.2%
CCOC(=O)NC(=S)NC12CC3CC(CC(C3)C1)C2 -14.8%
O=S(=O)(O)Oc1c[nH]c2ccccc12 -5.88%
Cc1nc(C)c(-c2ccnc(-c3ccc(Cl)cc3)n2)s1 -14.5%
CC1(C)c2ccccc2-n2c1cc(O)c(-c1ccccc1)c2=O -11.7%
CSC(C)C(=O)/C=C/N(C)C (stereo not drawn) -15.9%
Cc1cc(C(F)(F)F)nc2c(-c3noc(-c4ccccc4)n3)cnn12 23.9%
Cc1nc(C(F)(F)F)ccc1C(=O)NCCNc1ncccc1C(F)(F)F 3.52%
O=C(O)Cc1csc(NC(=O)CSc2nnnn2-c2ccc(O)cc2)n1 0.38%
CCCc1c(C(=O)O)cnn1-c1ccc(Cl)cc1 -21.8%
CNC(=O)NNC(=O)Cn1nnc(N2CCCCC2)n1 -5.59%
NC(=O)c1sccc1Br -10.4%
Cc1cc(Cl)ccc1NC(=S)NNC(=S)Nc1ccc(F)cc1 25.2%
COc1cc(-c2n[nH]c(=S)n2Cc2ccccc2)cc(OC)c1OC -18.1%
O=C(Nc1ccc(Cl)cc1)c1csc(COc2ccc3nonc3c2)n1 -33.9%
CCOC(=O)Cc1nc(N)ncc1C(=O)OCC -10.1%
COc1ccc(NC(=S)Nc2ccc(OC)cc2)cc1 2.11%
Cc1nc2cc3c(cc2s1)OCO3 2.86%
O=C(Nc1ccccc1C(=O)NCc1c(F)cccc1Cl)c1ccccc1Cl 15.3%
CCCCCCCCc1ccc(C(=O)O)cc1 19.6%

activation, active:
Cc1ccc(NC(C(=O)O)c2ccccc2)cc1 (stereo not drawn) 81.5%
NNC(=O)c1csc(COc2ccc(C3SCCS3)cc2)n1 83%
Clc1ccc(CO/N=C/c2nc3ccccc3s2)cc1 87%
CCOC(=O)c1sc(SC)c(-c2ccccc2)c1N 103%
